For this assay, the system named is Trypanosoma brucei. Nature of the assay: Trypanosoma brucei 72 hour study. Format: functional, organism-based. Further details: scale not given: in the data most compounds retested in dose-response had high values.

Screen size: about 66,000 compounds; about 960 (1.5%) showed an effect of 50% or more. Shown is part of a subset that was picked to be rich in strong results.

As to `Cc1cccc(CN2C(=O)CCC23CCN(Cc2cccn2C)CC3)n1.O=C(O)C(F)(F)F.O=C(O)C(F)(F)F`, the “Percent Effect” value (30.3 µM, […]) is listed as -13.68%.

As for `Cl.O=C(CCC1CCCC1)NCCn1nc(C2CCNC2)c2cccnc21` (stereo not given), the “Percent Effect” value (30 µM, 30.03 µM) worked out at 11.21%.

Take `CN(C)c1ncc(-c2ccc(C(N)=O)cc2)c(C2CCNC2)n1.Cl` (stereo not given): where the note is “30.3 µM, […]”, the “Percent Effect” value was found to be 3.717%.

Turning to `C[C@@H]1CN(C2CCCCC2)CC[C@@]1(O)C1CCOCC1`, the “Percent Effect” value (30 µM, 30.03 µM) is given as -20.03%.

Turning to `CCOCCNc1nc(-c2ccncc2)nc2c1CCNCC2`, for the setting “30.3 µM, […]”, the “Percent Effect” value is recorded as -307.1%.

As to `CC(Nc1nc(-c2ccncc2)nc2c1CCNC2)c1ccccc1` (stereo not given), under “30 µM, 30.03 µM”, the “Percent Effect” value is on record as -57.19%.

In the case of `Cl.NC1CCc2nc(-c3ccncc3)nc(Nc3cccc(F)c3)c2C1` (stereo not given), the “Percent Effect” value (30.3 µM, […]) was 99.62%.

With `O=C(Nc1cccc(F)c1)NC1CCN(Cc2ccncc2)CC1`, the “Percent Effect” value (30.3 µM, […]) is listed as -25.17%.

In the case of `c1cc(-c2nc3c(c(NCCn4ccnn4)n2)CCNCC3)ccn1`, the “Percent Effect” value (30 µM, 30.03 µM) is reported as -15.86%.

Regarding `CS(=O)(=O)NCc1ncn2c1CN(Cc1cccs1)CCC2.O=C(O)C(F)(F)F.O=C(O)C(F)(F)F`, the “Percent Effect” value (30 µM, 30.03 µM) was found to be 32.32%.

Consider `Cc1c(C(=O)NCCC(=O)N2CCOCC2)sc2ccc(F)cc12`, for which the “Percent Effect” value (30 µM, 30.03 µM) is recorded as -29.66%.

Regarding `CN1C[C@]2(CC[C@@H](C(=O)O)CC2)Oc2ccccc2C1=O`, where the note is “30.3 µM, […]”, the “Percent Effect” value is -13.61%.

With `C[C@@H]1CN(C(=O)c2cccs2)C[C@]12CCN(CCN(C)C)C2=O.O=C(O)C(F)(F)F`, the “Percent Effect” value (30.3 µM, […]) is recorded as -25.2%.

For `O=C(O)C(F)(F)F.O=C(O)C(F)(F)F.c1nc2n(c1CN1CCCCC1)CCN(C1CCOC1)CC2` (stereo not given), the “Percent Effect” value (30 µM, 30.03 µM) is listed as -102.4%.

On to `c1nc2n(c1CN1CCCC1)CCN(C1CCOCC1)CC2`, for which the “Percent Effect” value (30 µM, 30.03 µM) was found to be 51.58%.

Consider `c1nc2n(c1CN1CCOCC1)CCN(C1CCOC1)CC2` (stereo not given), for which the “Percent Effect” value (30 µM, 30.03 µM) is -183.8%.

`Cl.O=C(NCCO)C1(Cc2ccccc2-c2cccnc2)CCOCC1`: where the note is “30.3 µM, […]”, the “Percent Effect” value is given as -4.855%.

For `COC1COC2(CCN(Cc3ccc4c(c3)OCO4)CC2)C1.O=C(O)C(F)(F)F` (stereo not given), the “Percent Effect” value (30.3 µM, […]) is -15.29%.

For `Br.Cc1ncc(C(=O)N2CCOC(C(=O)N3CCCCCC3)C2)c(C)n1` (stereo not given), under “30.3 µM, […]”, the “Percent Effect” value was -22.96%.

In the case of `O=C(NCCCN1CCOCC1)c1ccc(-n2ccc3ccccc32)s1`, the “Percent Effect” value (30 µM, 30.03 µM) was -4.421%.

For the compound `Cn1ccc2c(C(=O)NCCCN3CCCC3)cccc21`, the “Percent Effect” value (30 µM, 30.03 µM) was -4.832%.

With `CCN(CC)CCNC(=O)c1ccc(-n2ccc3ccccc32)s1`, under “30 µM, 30.03 µM”, the “Percent Effect” value was -12.39%.

For the compound `O=C(NCCN1CCOCC1)c1ccc(-n2ccc3ccccc32)s1`, the “Percent Effect” value (30 µM, 30.03 µM) worked out at 63.33%.

Consider `O=C(NCCCN1CCCC1=O)c1ccc(-n2ccc3ccccc32)s1`, for which the “Percent Effect” value (30 µM, 30.03 µM) was determined as 23.58%.

`O=C(NCCCN1CCCCC1)c1ccc(-n2ccc3ccccc32)s1`: the “Percent Effect” value (30 µM, 30.03 µM) is recorded as 80.76%.

Regarding `COc1cc(Oc2cnc3ccccc3n2)ccc1CN1CCCC1`, the “Percent Effect” value (30 µM, 30.03 µM) is on record as -18.27%.

`CC1CCCCN1C(=O)c1n[nH]c(=O)c2ccccc12` (stereo not given): the “Percent Effect” value (30.3 µM, […]) is -7.93%.

For `Cn1nnc2c1CCN(Cc1ccncc1)C2COCC1CC1.O=C(O)C(F)(F)F.O=C(O)C(F)(F)F` (stereo not given), where the note is “30 µM, 30.03 µM”, the “Percent Effect” value was found to be 49.24%.

In the case of `CCOCc1ccccc1NC(=O)NCC(C)(O)c1ccsc1` (stereo not given), the “Percent Effect” value (30 µM, 30.03 µM) was found to be 56.33%.

Turning to `CCOCc1ccccc1NC(=O)NCC(C)(O)c1cccs1` (stereo not given), the “Percent Effect” value (30 µM, 30.03 µM) is on record as -46.58%.

Take `CCOCc1ccccc1NC(=O)NCC(C)(O)c1cc(C)oc1C` (stereo not given): the “Percent Effect” value (30 µM, 30.03 µM) is listed as -15.34%.

In the case of `Cc1nonc1CN(C)c1nc(-c2ccco2)nc2c1CCN(C)CC2`, where the note is “30 µM, 30.03 µM”, the “Percent Effect” value was -56.96%.

In the case of `O=C(NCCc1coc(-c2ccccc2)n1)NC1CC1`, the “Percent Effect” value runs as follows: (10 µM) 101.4%; (30.3 µM, […]) 100%.

As to `O=C(NCCc1coc(-c2ccc(F)cc2)n1)NC1CC1`, the “Percent Effect” value was found to be 99.81% (10 µM) and 99.45% (30.3 µM, […]).

As to `O=C(NCCc1coc(-c2ccc(F)cc2)n1)NC1CCC(O)CC1` (stereo not given), the “Percent Effect” value (30 µM, 30.03 µM) is reported as -16.25%.

As to `Cc1ccc(-c2nc(CCNC(=O)NC3CCC(O)CC3)co2)cc1` (stereo not given), the “Percent Effect” value (10 µM) is given as -4.374% and the “Percent Effect” value (30.3 µM, […]) is 17.54%.

On to `Cc1ccc(-c2nc(CCNC(=O)NC3CCN(C)CC3)co2)cc1`, for which the “Percent Effect” value (30 µM, 30.03 µM) turned out to be 6.387%.

Consider `COc1ccc(-c2nc(CCNC(=O)NC3CCC(O)CC3)co2)cc1` (stereo not given), for which, where the note is “30 µM, 30.03 µM”, the “Percent Effect” value is on record as -54.4%.

Consider `CO[C@@H]1CN(c2ccccc2)S(=O)(=O)[C@@]12CCN(C(=O)N(C)C)C2`, for which the “Percent Effect” value (30.3 µM, […]) is on record as 5.082%.

Consider `O=C1C[C@H]2CC[C@@H](CN1)N2C(=O)CCc1ccsc1`, for which, under “30.3 µM, […]”, the “Percent Effect” value is given as 5.085%.

Turning to `CCc1n[nH]c(C2CN(C(=O)c3ncoc3C(C)C)CCO2)n1` (stereo not given), the “Percent Effect” value (30.3 µM, […]) turned out to be 10.22%.

For the compound `COCCN(CC1CC1)c1nc(CCN)nc2ccccc12`, the “Percent Effect” value (30 µM, 30.03 µM) turned out to be 27.63%.

Consider `COCCN(CC1CC1)c1nc(CCN)nc2sc(C)c(C)c12`, for which the “Percent Effect” value (30 µM, 30.03 µM) is on record as 105.1%.

Consider `Cc1sc2nc(CCN)nc(N(CCN(C)C)CC3CCCO3)c2c1C` (stereo not given), for which, for the setting “30 µM, 30.03 µM”, the “Percent Effect” value is reported as 33.05%.

On to `Cc1sc2nc(CCN)nc(N(C)CCCC3CCCO3)c2c1C` (stereo not given), for which the “Percent Effect” value (30 µM, 30.03 µM) came to 73.15%.

For the compound `COCCN(Cc1cccs1)c1nc(CCN)nc2ccccc12`, where the note is “30 µM, 30.03 µM”, the “Percent Effect” value turned out to be 3.665%.

Consider `CCN(CCN(C)C)c1nc(CCN)nc2sc(C)c(C)c12`, for which the “Percent Effect” value (30 µM, 30.03 µM) is listed as -19.52%.

The values are drawn from ChEMBL document CHEMBL3988442, “University of Dundee, Small-Polar-MMV Screening Library” (2021).
